PubChem BioAssay (NCATS)
Records with an inconclusive call do not appear. Calls of active or inactive are those of the source. Calls come from the whole dose curve; as a rule, active = well fitted cell-killing curve with a large enough effect; inconclusive = small, poorly fitted or top-dose-only effect; inactive = flat fitted curve, though single readings scatter.

Assay: Quantitative highthroughput screen to assess conditional lethalithy of P12 Ichikawa cells grown in RPMI1640 with dialyzed fetal bovine serum (RPMI+ds) (AID 1963880); note: nearly all actives have a fitted effect of over 35% in size
Settings: ATP luminescence, 48 h; Potency: P12-Ichikawa viability; series mostly up to 45.8 µM; viability: at the top concentration
Text: Assay Provider: Jason Cantor Ph.D.
Department of Biochemistry
University of Wisconsin-Madison, Madison, WI, USA
Chemical screening studies have identified drug sensitivities across hundreds of cancer cell lines but most putative therapeutics fail to translate. Discovery and development of drug candidates in models that more accurately reflect nutrient levels in human blood is a major challenge. Here we performed high-throughput screens in conventional versus Human Plasma-Like Medium (HPLM) to identify compounds that were "missed" when screening using the artificial culture condition. Sets of conditional anticancer compounds spanned phases of clinical development and included non-oncology drugs were assessed. […] We also traced conditional phenotypes for several chemotherapeutics to availability of HPLM-specific metabolites and confirmed others for compounds whose reported targets are encoded by nonessential genes. Our findings establish generalizable strategies for exploiting conditional lethality in HPLM to reveal therapeutic candidates and mechanisms of action in cancer cells.
Described herein are the results of each viability screens against three cell lines: NOMO1 (an acute myeloid leukemia cell line); P12-Ichikawa (a T-cell acute lymphoblastic leukemia); and SEM (a B-cell ALL). Each assay was screened using 3 different cell culture media: homemade human plasma-Like medium with 10% dialyzed fetal bovine serum (HPLM+ds); RPMI1640 with 10% untreated FBS and 5mM glucose (RPMI+s); and RPMI1640 with 10% dialyzed fetal bovine serum and 5 mM glucose (RPMI+ds).
PROTOCOL TABLE (as described by Inglese J, Shamu CE and Guy RK. 2007)
SEQUENCE No. (e.g., 1, 2, 3, etc.); […] (e.g., Cells, Incubation, Reagent, etc.); VALUE and DESCRIPTION.
1; Cells; 5 uL; white, solid bottom 1536-well Greiner assay plate.
2; Compounds; 23 nL; Kalypsis pin tool (Wako USA) equipped with a 1536-well pin head to transfer to the assay plates.
3; Incubation; 48 hours; 37C incubation.
4; Reagent; 3 uL; CellTiter Glo (Promega).
5; Incubation; 5 min, room temperature
6; Detection; Luminescence, Viewlux PerkinElmer.
NOTES (numbers refer to Sequence numbers above)
1. Briefly, 5 ul of cell reagent was dispensed using a Multidrop Combi Dispenser. The NOMO1 and SEM cells were plated at 500 cells/well and the P12-Ichikawa line at 1000 cells/well.
2. After seeding the cells, 23 nL of MIPE 4.1 library compounds (in DMSO) were added to each plate using a Kalypsys 1536 Pintool dispenser. Bortezomib at final concentration of […] and DMSO were added to each plate as positive and negative controls respectively. For each screen, MIPE 4.1 compounds were added over an eleven-point concentration range […] in 3-fold dilutions.
3. Each plate was covered with a stainless steel gasketed lid to prevent evaporation and incubated for 48 hour at 37C, 95% relative humidity, and 5% CO2.
4-5. Three microliter CellTilter-GloTM luminescent substrate mix (Promega) reagent was added to the assay plate and incubated at room temperature for 5 min.
6. The luminescence signal was measured using a ViewLux (PerkinElmer) multiplate reader with a 2 second exposure time per plate. Data for each compound were normalized as percent viability such that measurements for DMSO and the empty well controls in each plate were defined as 100% and 0%, respectively.
Potency is the fitted concentration of half-maximal effect.

| SMILES | viability | Potency |
| --- | --- | --- |
| COc1ccc(C(CN(C)C)C2(O)CCCCC2)cc1 (stereo not given) | 99.4% (inactive) | – |
| CCOc1ccccc1-n1c(C(C)N2CCN(C(=O)COc3ccc(Cl)cc3)CC2)nc2ccccc2c1=O (stereo not given) | – | 1050 nM (active) |
| COC1=C[C@@H]2[C@@H]3Cc4ccc(OC)c(O)c4[C@]2(CCN3C)CC1=O | 98.4% (inactive) | – |
| O=c1[nH]c2ccccc2n1C1CCN(Cc2ccc(-c3[nH]c4cc5ncnc5cc4nc3-c3ccccc3)cc2)CC1 | 91.7% (inactive) | – |
| CC1=C2C[C@@H]3[C@@H](CC=C4C[C@@H](O)CC[C@@]43C)[C@@H]2CC[C@]12O[C@H]1C[C@H](C)CN[C@H]1[C@H]2C | 90.4% (inactive) | – |
| Cc1sc2c(c1C)C(c1ccc(Cl)cc1)=N[C@@H](CC(=O)OC(C)(C)C)c1nnc(C)n1-2 | – | 2640 nM (active) |
| CCc1c(C(=O)C(N)=O)c2c(OCC(=O)O)cccc2n1Cc1ccccc1 | 96.8% (inactive) | – |
| CN(C)[C@@H]1C(=O)C(C(N)=O)=C(O)[C@@]2(O)C(=O)C3=C(O)c4c(O)cccc4[C@@](C)(O)[C@H]3[C@H](O)[C@@H]12 | 105% (inactive) | – |
| CC(=Cc1csc(C)n1)[C@@H]1C[C@H]2O[C@]2(C)CCC[C@H](C)[C@@H](O)[C@@H](C)C(=O)C(C)(C)[C@@H](O)CC(=O)O1 | 37.3% (inactive) | – |
| O=C(O)c1nn(Cc2ccc(Cl)cc2Cl)c2ccccc12 | 101% (inactive) | – |
| CN1C(=O)CCS(=O)(=O)C1c1ccc(Cl)cc1 (stereo not given) | 91.2% (inactive) | – |
| C[C@@H]1CC[C@@]2(OC1)O[C@H]1C[C@H]3[C@@H]4CC=C5C[C@@H](O[C@@H]6O[C@H](CO)[C@@H](O[C@@H]7O[C@@H](C)[C@H](O)[C@@H](O)[C@@H]7O)[C@H](O)[C@@H]6O[C@@H]6O[C@@H](C)[C@H](O)[C@@H](O)[C@@H]6O)CC[C@]5(C)[C@@H]4CC[C@]3(C)[C@@H]1[C@H]2C | – | 23500 nM (active) |
| C[C@]12CC[C@H]3[C@@H](CCC4=CC(=O)CC[C@@]43C)[C@H]1CC[C@H]2OC(=O)CCC1CCCC1 | 94% (inactive) | – |
| COc1ccc2c(c1OC)CN1CCc3cc4c(cc3C1C2)OCO4 (stereo not given) | – | 1660 nM (active) |
| O=C(N[C@H]1CN2CCC1CC2)c1ccc(Cl)cc1 | 87.2% (inactive) | – |
| CC(C)[C@]12O[C@@H]1[C@@H]1O[C@]13[C@]1(O[C@H]1C[C@@H]1C4=C(CC[C@@]13C)C(=O)OC4)[C@H]2O | – | 1.2 nM (active) |
| CC(=O)Nc1ccc(OC[C@](C)(O)C(=O)Nc2ccc([N+](=O)[O-])c(C(F)(F)F)c2)cc1 | 101% (inactive) | – |
| NC1=NC(=O)N2CC12 (stereo not given) | – | 6620 nM (active) |
| O=S(=O)(F)Cc1ccccc1 | 71.5% (inactive) | – |
| CN1CCN(c2ccc([N+](=O)[O-])c3no[n+]([O-])c23)CC1 | 86.6% (inactive) | – |

| SMILES | viability | Potency |
| --- | --- | --- |
| CC(N[C@H]1C[C@H]1c1ccccc1)c1ccc2c(c1)OCCO2 (stereo not given in full) | 95.1% (inactive) | – |
| CC(=CCCC1=CCC(C2=CC(=O)OC2O)OC1O)CCC1=C(C)CCCC1(C)C (stereo not given) | 95.8% (inactive) | – |
| CCOC(=O)c1c(C(C#N)=CN)c2ccc(Cl)c(Cl)c2n1C | 98.7% (inactive) | – |
| C[C@@H]1[C@H](O)[C@@H](C)C=CC=CCCC=CC=CC=CC=C[C@H](O[C@H]2O[C@@H](C)[C@H](O)[C@@H](N)[C@@H]2O)CC2O[C@](O)(C[C@@H](O)[C@H](O)CC[C@@H](O)C[C@@H](O)C[C@@H](O)CC(=O)O[C@H]1C)C[C@H](O)[C@H]2C(=O)O | 105% (inactive) | – |
| CN(C)[C@@H]1C(=O)C(C(N)=O)=C(O)[C@@]2(O)C(=O)C3=C(O)c4c(O)cccc4[C@@](C)(O)[C@H]3C[C@@H]12 | 95% (inactive) | – |
| C[C@]12CCC(=O)C=C1CC[C@@H]1[C@H]3CC[C@](C)(O)[C@@]3(C)CC[C@@H]12 | 98.4% [at 92.2 µM] (inactive) | – |
| O=C1CCC[C@@H]2[C@H]3CCCN4CCC[C@@H](CN12)[C@@H]34 | 95.5% (inactive) | – |
| Cc1[nH]nc2ccc(-c3cncc(OC[C@@H](N)Cc4c[nH]c5ccccc45)c3)cc12 | – | 1050 nM (active) |
| C[C@H]([C@H](O)CCC(C)(C)O)[C@H]1CC[C@@]2(O)C3=CC(=O)[C@@H]4C[C@@H](O)[C@@H](O)C[C@]4(C)[C@@H]3CC[C@]12C | 105% (inactive) | – |
| C#C[C@]1(O)C=C[C@@H]2[C@@H]3CCC4=CC(=O)CC[C@@H]4[C@H]3CC[C@@]21CC | 99% (inactive) | – |
| Cc1cc(SCc2sc(-c3ccc(C(F)(F)F)c(F)c3)nc2C)ccc1OCC(=O)O | 88% (inactive) | – |
| CC1(N2CCC(n3c([C@@H]4CCCNC4)nc4ccccc43)CC2)CCCCCCC1 | – | 13200 nM (active) |
| Oc1ccc2c3c1O[C@H]1c4[nH]c5c(c4C[C@@]4(O)[C@@H](C2)N(CC2CC2)CC[C@]314)C[C@@]1(O)[C@H]2Cc3ccc(O)c4c3[C@@]1(CCN2CC1CC1)[C@H]5O4 | 111% (inactive) | – |
| O=P1(NCCCl)OCCCN1CCCl (stereo not given) | 95.6% (inactive) | – |
| C[C@](O)(COc1ccc(C#N)cc1)C(=O)Nc1ccc(C#N)c(C(F)(F)F)c1 | 86% (inactive) | – |
| CC(C)(O)C=CC(=O)[C@](C)(O)[C@H]1[C@H](O)C[C@]2(C)[C@@H]3CC=C4[C@@H](C=C(O)C(=O)C4(C)C)[C@]3(C)C(=O)C[C@@]12C | – | 166 nM (active) |
| COC[C@H]1OC(=O)c2coc3c2[C@@]1(C)C1=C(C3=O)C2CCC(=O)[C@@]2(C)C[C@H]1OC(C)=O (stereo not given in full) | 83% (inactive) | – |
| C[C@@H]1[C@@H](C(=O)C[C@H]2O[C@@H]3O[C@]4(C)CC[C@@H]5[C@H](C)CC[C@@H]([C@H]2C)[C@@]35OO4)O[C@@H]2O[C@]3(C)CC[C@H]4[C@H](C)CC[C@@H]1[C@@]24OO3 | – | 16600 nM (active) |
| NCC1(CC(=O)O)CCCCC1 | 110% (inactive) | – |
| O=C1C=CC[C@@H]2[C@H]3CCCN4CCC[C@@H](CN12)[C@@H]34 | 95.3% (inactive) | – |
